# Laboratory results from PubChem BioAssay (NCI).
# About 83,000 compounds went through this panel and 20% of them were active in at least one assay; those are over-represented in the sample as a whole.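 Interpretation: 100, growth as untreated; towards 0, rising growth inhibition; 0, no net growth; 0 to -100, cell death. Compounds scoring below 10 were considered active.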 Activity calls are given as the source filed them.
# Tested on: SK-MEL-2 melanoma
# Assay: NCI-60 one-dose screen, 48 h (100 = growth as untreated, 0 = no growth, -100 = all killed)
# Details: 10 µM unless noted
row,Compound,growth
1,COc1ccc2[nH]cc(-c3csc4nc(-c5ccccc5)cn34)c2c1,-5.6% (active)
2,COc1cc(Cn2cc3c(c2)-c2onc(CN4CCCC4)c2CC3)cc(OC)c1OC,101% (inactive)
3,COC(=O)/C=C/c1c(C2(C)NC(=O)c3ccccc3N2)c(=O)oc2ccc(Cl)cc12 (stereo not drawn),93.7% (inactive)
4,Cc1ccc2c(c1)Oc1nc(N)c(C#N)c(N)c1C2Sc1ccc(F)cc1 (stereo not drawn),-75.2% (active)
5,COc1ccc(Cn2cc3c(c2-c2cc(OC)c(OC)c(OC)c2)CCc2c(CN4CCCC4)noc2-3)cc1,57.1% (inactive)
6,COc1ccc(Cn2cc3c(c2-c2cc(OC)c(OC)c(OC)c2)CCc2c(CN4CCOCC4)noc2-3)cc1,62.4% (inactive)
7,CCNC(=O)N1CCc2cc(OC)c(OCCc3ccc(OC)cc3)cc2C1c1ccc([N+](=O)[O-])cc1C (stereo not drawn),22.3% (inactive)
8,COc1ccc([C@@H]2[C@@H](O)C(=O)N2c2cc(OC)c(OC)c(OC)c2)cc1F,-5.37% (active)
9,Cc1ccc(-c2nnc(SCc3ccc(O)c4ncccc34)n2-c2ccccc2)cc1,-0.952% (active)
10,COc1cc2oc(-c3cccc(C(=O)N[C@@H](CC(C)C)C(=O)OC(C)(C)C)c3)cc(=O)c2c(OC)c1OC,81.6% (inactive)
11,Cc1ccc(S(=O)(=O)N(CC[C@@H]2C[C@H]2c2cc3ccccc3o2)S(=O)(=O)c2ccc(C)cc2)cc1,102% (inactive)
12,Brc1ccccc1/C=N/Nc1nc(N/N=C/c2ccccc2Br)nc(N2CCOCC2)n1,96.3% (inactive)
13,CC1=NC2=NC(=O)/C(=C3/N=C(C)C=C(c4ccccc4)N3N)NN2C(c2ccccc2)=C1,108% (inactive)
14,CN(C)CCN(C)c1ccc2ncc(C#Cc3cncc(C(=O)Nc4ccc(CN5CCN(C)CC5)c(C(F)(F)F)c4)c3)n2n1,84.5% (inactive)
15,NC(N)=Nc1ccc(Oc2cccc(Nc3ccc(Br)c(C(F)(F)F)c3)c2)cn1,-45.1% (active)
16,COc1cc(Cn2cc3c(c2)-c2onc(CN4CCOCC4)c2CC3)cc(OC)c1OC,104% (inactive)
17,Cc1cc(-c2ccc(Cl)cc2)n(Cc2nnc(SCC(=O)Nc3ccc(S(N)(=O)=O)cc3)n2-c2ccc([N+](=O)[O-])cc2)n1,87% (inactive)
18,COc1ccc(C(=O)CSc2nc3c(c(Nc4ccc(S(N)(=O)=O)cc4)n2)CCCC3)cc1,104% (inactive)
19,CCn1c(SCC(=O)Nc2cccc(C(=O)/C=C/c3cc(OC)c(OC)c(OC)c3)c2)nc2ccccc2c1=O,109% (inactive)

row,Compound,growth
1,Nc1ncc(-c2ccc(NS(=O)(=O)c3ccc(Cl)c(Cl)c3)cc2)[nH]1,105% (inactive)
2,Cc1nn(-c2ccccc2)c2ncnc(N/N=C/c3ccccc3O)c12,35.4% (inactive)
3,COc1cc(-c2nnc(SCc3ccc(O)c4ncccc34)n2-c2ccccc2)cc(OC)c1OC,24.6% (inactive)
4,Oc1ccc(CSc2nnc(-c3ccc(Cl)cc3)n2-c2ccccc2)c2cccnc12,35.2% (inactive)
5,CCc1ccc(SC2c3ccc(N(CC)CC)cc3Oc3nc(N)c(C#N)c(N)c32)cc1 (stereo not drawn),-48.2% (active)
6,CS(=O)(=O)Nc1cc(-c2ccc3ncc(C#N)c(NCc4ccccc4O)c3c2)cnc1Cl,-38.3% (active)
7,NS(=O)(=O)c1ccc(Nc2cc(-c3ccccc3)nc(SCC(=O)c3ccccc3)n2)cc1,105% (inactive)
8,c1ccc(C(c2nc3ncncc3[nH]2)N2CSc3nc4ccccc4n3C2)cc1 (stereo not drawn),103% (inactive)
9,COCCNc1ccc2ncc(C#Cc3cncc(C(=O)Nc4ccc(CN5CCN(C)CC5)c(C(F)(F)F)c4)c3)n2n1,-90.5% (active)
10,O=c1c2ccccc2nc(COc2ccccc2)n1NS(=O)(=O)c1ccc(Cl)cc1,74.7% (inactive)
11,NC(N)=Nc1ccc(Oc2cccc(Nc3ccc(Cl)c(C(F)(F)F)c3)c2)cn1,-17.7% (active)
12,O=C1CC(=O)N2CSCN(C(c3ccccc3)c3nc4ncncc4[nH]3)C2=N1 (stereo not drawn),96.6% (inactive)
13,COc1cc(/C=N/NC(=O)c2cn(C3CC3)c3c(OC)c(N4CC5CCCNC5C4)c(F)cc3c2=O)ccc1O (stereo not drawn),113% (inactive)
14,C[C@H](CCC(=O)NCc1ccc(C(=O)Nc2ccccc2N)cc1)[C@H]1CC[C@H]2[C@@H]3[C@@H](O)C[C@@H]4C[C@H](O)CC[C@]4(C)[C@H]3CC[C@]12C,68.8% (inactive)
15,N#Cc1cn(Cc2ccc(Cl)cc2Cl)c(C(=O)c2ccc(Br)cc2)c1N,97.9% (inactive)
16,CCNC(=O)N1CCc2cc(OC)c(OCCc3ccc(OC)nc3)cc2C1c1ccc(OC)cc1C (stereo not drawn),30.1% (inactive)
17,C=CCn1c(-c2nc3ccc(C(=C(C#N)C#N)c4ccccc4)cc3[nH]2)cc2cc(Br)ccc21,96.7% (inactive)
18,Cc1ccc(S(=O)(=O)NCCNc2nc(Nc3ccc(N4CCN(C)CC4)cc3)nc3ccsc23)cc1,115% (inactive)
19,COc1cc2nc(Cl)nc(Nc3cccc(C4=Nc5c(N)nc(N)nc5NC(c5ccc(Cl)cc5)C4)c3)c2cc1OC (stereo not drawn),76.9% (inactive)
